Bioassay records from PubChem.
Compounds with a hit are over-represented: about 3.1% of the library has one in this group of screens.
KKLEB cytotox = counter-screen for CF NF-kB inhibitors: cytotoxicity; KKLEB CF airway cells viability, ATPlite luminescence, overnight; active compounds read low; cells stimulated with P. aeruginosa culture filtrate; activity change (cytotoxicity), % at 5 µM; 360,000 compounds, 0.36% hits; AID 602141;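 active means corrected activity change at or below -50% at 5 µM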
ABHD5-PLIN5 inh = blocks binding of human ABHD5 to perilipin-5; 360,000 compounds, 0.78% hits; inhibition, % at 4 µM; Split G. princeps luciferase complementation, luminescence, 4 h;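 active means inhibition above the mean inhibition across every tested compound plus 3 SD, cut at about 22% in these data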
CF NFkB inh = blocks PAF-induced NF-kB reporter in cystic fibrosis cells | KKLEB NF-kB-GFP reporter, GFP fluorescence overnight | AID 588850 | inhibition, % at 5 µM | 360,000 compounds, 0.86% hits;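 active means at least 50% inhibition at 5 µM, scaled per plate between neutral and stimulator controls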;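 further: PAF is a Pseudomonas aeruginosa culture filtrate used as stimulus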
TRPM1 prom inh = MITF TRPM1 promoter inhibition in SK-MEL-5 cells | SK-MEL-5 TRPM1 promoter luciferase, 24 h | inhibition, % at 12.5 µM | 330,000 compounds, 0.83% hits;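 active means mean inhibition across replicates of 60% or more, whatever share of single replicates reaches that level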
HIF-2a inh = inhibitors of HIF-2a | 360,000 compounds, 0.72% hits | inhibition, % at 18.8 µM | AID 624352 | 786-0 RCC cells HIF-2a reporter, luciferase luminescence, overnight;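 active means inhibition of the luminescence signal of 40% or more relative to plate controls, in a single-dose primary screen at 18.75 µM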
Peg3 promoter = inhibitors of Peg3 promoter. HeLa PEG-Prom luciferase reporter, luminescence, overnight. inhibition, % at 20 µM. 360,000 compounds, 1.7% hits;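 active means inhibition of at least 50% at 20 µM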
Mdm2 MdmX conf = confirmation of inhibitors of human Mdm2/MdmX interaction, set 2; shares compounds with HIF-2a inh; 740 compounds, 99% hits; inhibition, % at 8 µM; SaOS-2 split-luciferase Mdm2/MdmX complementation, luminescence;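 active means mean inhibition of the luminescence signal across two replicates at or above 26 percent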
HIF-2a inh conf = confirmation of HIF-2a inhibitors; shares compounds with HIF-2a inh; 786-0 RCC cells, HIF-2a luciferase reporter luminescence, overnight; inhibition, % at 18.8 µM; 1,800 compounds, 56% hits; AID 651580;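 active means mean inhibition across four replicates of at least 40 percent at the single tested concentration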
HIF-1a counter = HIF-1a inhibition counter-screen for HIF-2a hits | inhibition, % at 18.8 µM | 1,800 compounds, 72% hits | MiaPaCa-2 HIF-1a luciferase reporter, desferoxamine, overnight | shares compounds with HIF-2a inh;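 active means mean inhibition of the reporter signal across four replicates at the single tested dose of 50% or more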
A number is an active result.

How did Cc1c(CCOC(=O)c2ccc(Cl)cc2Cl)sc[n+]1CC(=O)c1ccc(Br)cc1 do in these assays?
KKLEB cytotox: inactive; ABHD5-PLIN5 inh: inactive; CF NFkB inh: inactive; TRPM1 prom inh: inactive; HIF-2a inh: inactive; Peg3 promoter: inactive

How did CC(=O)OCCNc1cc(SC(C)C)c2nonc2c1[N+](=O)[O-] do in these assays?
KKLEB cytotox: inactive; ABHD5-PLIN5 inh: inactive; CF NFkB inh: inactive; TRPM1 prom inh: inactive; HIF-2a inh: inactive; Peg3 promoter: inactive

What do the screens show for `CN(CC(=O)Nc1ccc(Cl)c(C(F)(F)F)c1)C(=O)c1cc(=O)c2ccccc2o1`?
KKLEB cytotox: inactive; ABHD5-PLIN5 inh: inactive; CF NFkB inh: inactive; TRPM1 prom inh: inactive; HIF-2a inh: inactive; Peg3 promoter: inactive

Results for Cc1ccc(C)c(N=Nc2ccc(O)c3ncccc23)c1 ?
KKLEB cytotox: inactive; ABHD5-PLIN5 inh: inactive; CF NFkB inh: inactive; TRPM1 prom inh: 64; HIF-2a inh: inactive; Peg3 promoter: inactive; Mdm2 MdmX conf: 100

Results for O=C(NNC(=S)Nc1ccc(Cl)c(Cl)c1)c1ccccn1 ?
KKLEB cytotox: inactive; ABHD5-PLIN5 inh: inactive; CF NFkB inh: inactive; TRPM1 prom inh: inactive; HIF-2a inh: inactive; Peg3 promoter: inactive; Mdm2 MdmX conf: 85

What do the screens show for `COc1ccc(C(C)=O)cc1OCc1ccccc1`?
KKLEB cytotox: inactive; ABHD5-PLIN5 inh: inactive; CF NFkB inh: inactive; HIF-2a inh: inactive; Peg3 promoter: inactive

Results for Nc1ccc(C(=O)n2c3ccccc3c3ccccc32)cc1 ?
KKLEB cytotox: inactive; ABHD5-PLIN5 inh: inactive; CF NFkB inh: inactive; TRPM1 prom inh: inactive; HIF-2a inh: 77.9; Peg3 promoter: inactive; HIF-2a inh conf: 91.8; HIF-1a counter: 85.0

What do the screens show for `CC12CCC(C(=O)Nc3ccc4c(c3)OCCO4)(OC1=O)C2(C)C` (stereo not given)?
KKLEB cytotox: inactive; ABHD5-PLIN5 inh: inactive; CF NFkB inh: inactive; TRPM1 prom inh: inactive; HIF-2a inh: 42; Peg3 promoter: inactive; HIF-2a inh conf: inactive; HIF-1a counter: 50

How did C#CCN(C[C@@H]1[C@@H](OC(=O)NCc2ccco2)[C@@H](OC(=O)NCc2ccco2)Cn2c(=O)n(CCCCCC)c(=O)n21)S(=O)(=O)c1ccc(C)cc1 do in these assays?
KKLEB cytotox: inactive; ABHD5-PLIN5 inh: inactive; CF NFkB inh: inactive; HIF-2a inh: inactive; Peg3 promoter: inactive

What do the screens show for `COc1cc(/C=C/C(=O)c2ccc3c(c2)OCO3)cc(OC)c1OC`?
KKLEB cytotox: inactive; ABHD5-PLIN5 inh: inactive; CF NFkB inh: inactive; TRPM1 prom inh: inactive; HIF-2a inh: 43.7; Peg3 promoter: inactive; HIF-2a inh conf: inactive; HIF-1a counter: 103.1

How did O=c1[nH]c2ccccc2cc1CN(Cc1cccnc1)S(=O)(=O)c1ccc(Cl)cc1 do in these assays?
KKLEB cytotox: inactive; ABHD5-PLIN5 inh: inactive; CF NFkB inh: inactive; TRPM1 prom inh: inactive; HIF-2a inh: inactive; Peg3 promoter: inactive

How did COc1ccc(C(=O)O/N=C(\N)Cc2ccc(Cl)cc2)cc1OC do in these assays?
KKLEB cytotox: inactive; ABHD5-PLIN5 inh: inactive; CF NFkB inh: inactive; TRPM1 prom inh: inactive; HIF-2a inh: 61.9; Peg3 promoter: 113.2; HIF-2a inh conf: inactive; HIF-1a counter: inactive

Results for CCCCN(C(=O)c1ccc(N2C(=O)c3ccccc3C2=O)cc1)c1c(N)n(CC(C)C)c(=O)[nH]c1=O ?
KKLEB cytotox: inactive; ABHD5-PLIN5 inh: inactive; CF NFkB inh: inactive; TRPM1 prom inh: inactive; HIF-2a inh: inactive; Peg3 promoter: inactive

What do the screens show for `NS(=O)(=O)c1cc(C(=O)OCC(=O)Nc2ccccc2[N+](=O)[O-])ccc1Cl`?
KKLEB cytotox: inactive; ABHD5-PLIN5 inh: inactive; CF NFkB inh: inactive; TRPM1 prom inh: inactive; HIF-2a inh: inactive; Peg3 promoter: inactive

What do the screens show for `CN1CCC(NCCC(c2ccc(F)cc2)c2ccc(Cl)cc2)CC1` (stereo not given)?
KKLEB cytotox: inactive; ABHD5-PLIN5 inh: inactive; CF NFkB inh: inactive; TRPM1 prom inh: 80.1; HIF-2a inh: inactive; Peg3 promoter: 93.7; Mdm2 MdmX conf: 103.5
